aSyn 5UTR act = Activators via SNCA 5'UTR binding, MLPCN. alpha-synuclein 5'UTR reporter, activators screen. activity score, % (tested at 7.5 µM), hits read low. 300,000 compounds, 7.1% hits. AID 1814; in the data active = activity score below about -60%
An asterisk follows results filed as active. The list is a sample of the results.

For COc1ccc(/C=C/c2n[nH]c(=O)c(C#N)c2C)cc1 the results were aSyn 5UTR act -71*.
For O=C(Nc1ccc(NC(=O)c2ccccc2)nc1)c1ccncc1 the results were aSyn 5UTR act -81*.
O=C(CCc1ccccc1)NNc1cc(N2CCCCC2)nc(N2CCCCC2)n1 was read as aSyn 5UTR act 82.
Screening c1ccc(-c2nc3ccccc3[nH]2)cc1 returned aSyn 5UTR act -138*.
`Cc1cc(/C=N/n2cnnc2)c(C)n1-c1ccc(OCc2ccc(F)cc2)cc1` gave aSyn 5UTR act -73*.
Screening CCC(C)N1C(=O)S/C(=C/c2ccc(N3CCOCC3)cc2C)C1=O (stereo unspecified) returned aSyn 5UTR act -167*.
COc1ccc(/C=C/C2=NNC(=O)CC2)cc1 was read as aSyn 5UTR act 60.
Screening Cc1cccc(NCc2ccc(Br)cc2)n1 returned aSyn 5UTR act -66*.
For Cc1[nH]n(-c2ccc(Cl)cc2)c(=O)c1C=Nc1ccc(S(=O)(=O)N2CCOCC2)cc1 the results were aSyn 5UTR act -69*.
Screening CC1SCC(=NOCc2ccccc2)CS1 (stereo unspecified) returned aSyn 5UTR act -89*.
Cc1nc(-c2noc(-c3ccccc3Cl)n2)c(C(F)(F)F)o1 was read as aSyn 5UTR act -142*.
CN1CCN(C2=C(Cl)C(=O)N(CCc3ccccc3)C2=O)CC1 was read as aSyn 5UTR act -112*.
For S=C(Nc1ccccn1)c1ccccn1 the results were aSyn 5UTR act -115*.
CC(=O)Nc1nc2ccc(Br)cc2s1 was read as aSyn 5UTR act -107*.
For CN(C)c1ccc(CCc2ccc(N)cc2)cc1 the results were aSyn 5UTR act 84.
`CC(Cc1cccs1)NC(=O)c1cccs1` (stereo unspecified) gave aSyn 5UTR act -80*.
Screening CCOC(=O)C1(Cc2ccccc2)CCCN(C(=O)c2cnn(CC)c2)C1 (stereo unspecified) returned aSyn 5UTR act -78*.
Cc1ccc2cc3cc(C(=O)N4CCCCC4C)oc3nc2c1 (stereo unspecified) was read as aSyn 5UTR act -200*.
Screening N#Cc1c(NC(=O)c2cnn3cccnc23)sc2c1CCCC2 returned aSyn 5UTR act -99*.
`COc1ccc(-c2noc(CCCC(=O)O)n2)cc1` gave aSyn 5UTR act 89.
`Cc1ccc(N2CS(=O)(=O)/C(=C/N(C)C)C2=O)cc1` gave aSyn 5UTR act -108*.
Screening O=C(CCl)Nc1cccc(S(=O)(=O)N2CCCCCC2)c1 returned aSyn 5UTR act -92*.
Screening O=C(NC1CCCCC1)Oc1cc2oc(=O)sc2cc1Br returned aSyn 5UTR act 54.
O=C(Nc1cccc(Cl)c1N1CCCC1)c1cccc(-c2cc3ccccc3oc2=O)c1 was read as aSyn 5UTR act -101*.
`Cc1cccc(NC(=O)c2cc(-c3c(C)cc(C)cc3O)n[nH]2)c1` gave aSyn 5UTR act -123*.
Screening CC(C)(C)C(=O)N1CCN(c2nc3ccc(Br)cc3s2)CC1 returned aSyn 5UTR act -164*.
O=C(CCc1ccccc1)NC(c1cccs1)c1cc(Cl)c2cccnc2c1O (stereo unspecified) was read as aSyn 5UTR act 88.
CC(=O)OCc1nc2ccccc2s1 was read as aSyn 5UTR act -136*.
Cc1ccc(NC(=S)N2CCn3cccc3C2c2cccnc2)cc1 (stereo unspecified) was read as aSyn 5UTR act -93*.
For COc1cccc(N/C=C/C(=O)c2ccc(Br)cc2)c1 the results were aSyn 5UTR act -117*.
`O=C(Nc1nc2ccccc2[nH]1)c1ccc(F)c(S(=O)(=O)N2CCOCC2)c1` gave aSyn 5UTR act -99*.
CCc1nc(N)nc(N)c1-c1ccc(Cl)cc1 was read as aSyn 5UTR act 85.
For CCS(=O)(=O)c1nnnn1-c1ccccc1S(C)(=O)=O the results were aSyn 5UTR act -174*.
Screening COc1ccc(OCc2cc(C(=O)N3CCCN(C(C)=O)CC3)no2)c(Cl)c1 returned aSyn 5UTR act -75*.
COc1ccc(C(=O)NCC(=O)N/N=C/C(C)=C/c2ccco2)cc1OC was read as aSyn 5UTR act -62*.
COc1ccc(NC(=O)NC2CCCCCCC2)cc1 was read as aSyn 5UTR act -139*.
`CN(C)S(=O)(=O)c1ccc(C(=O)NCCOc2ccc(F)cc2)cc1` gave aSyn 5UTR act -99*.
Screening COc1ccccc1Nc1nc2ccc(C)cc2cc1C#N returned aSyn 5UTR act -87*.
`CCOC(=O)c1c(C)[nH]c(C2=NNC(=Nc3ccccc3OC)SC2)c1C` gave aSyn 5UTR act -90*.
Screening Oc1csc(Cc2nc(-c3ccc(-c4ccccc4)cc3)cs2)n1 returned aSyn 5UTR act -112*.
`Cc1cc(SCC(=O)c2ccccc2)n2ncc(-c3ccccc3)c2n1` gave aSyn 5UTR act -138*.
Cc1ccc2[nH]c(-c3cccc(F)c3)cc(=O)c2c1 was read as aSyn 5UTR act 81.
CN(CC(=O)Nc1ccc2c(c1)OCO2)S(=O)(=O)c1cccs1 was read as aSyn 5UTR act -76*.
For O=C1COc2ccc(OCc3ccc(F)cc3)cc21 the results were aSyn 5UTR act -100*.
Screening C=CCOc1cccc(CNc2cccc(C(=O)O)c2)c1 returned aSyn 5UTR act -77*.
`Cc1ccsc1/C=N/Nc1nc(=O)[nH]nc1C` gave aSyn 5UTR act -85*.
Screening COc1ccc(-c2cc(C(=O)Nc3cccc(C(C)=O)c3)no2)cc1 returned aSyn 5UTR act -76*.
O=C(O)c1ccc(/C=N/Nc2ncc(Cl)cc2Cl)cc1 was read as aSyn 5UTR act -72*.
C/C(=N\Nc1cccc([N+](=O)[O-])c1)c1cc(F)ccc1O was read as aSyn 5UTR act -131*.
For Cc1ccc(NC(=O)c2cccc(OC(F)F)c2)c(OC(F)F)c1 the results were aSyn 5UTR act -71*.
For COC(=O)c1ccc(N=Cc2c(C(F)(F)F)[nH]n(C)c2=O)cc1 the results were aSyn 5UTR act -65*.
For Cc1cc(/C=C2\SC(N)=NC2=O)c(C)n1-c1ccccc1 the results were aSyn 5UTR act -112*.
`CC1(C)CC(=O)c2sc(NC(=O)C3COc4ccccc4O3)nc2C1` (stereo unspecified) gave aSyn 5UTR act -101*.
For O=C(c1cc2ccccc2o1)N1CCCCCC1 the results were aSyn 5UTR act -64*.
`O=C(c1ccc2oc(CCc3ccccc3)nc2c1)N1CCC(O)CC1` gave aSyn 5UTR act -73*.
For N/C(=N\OC(=O)/C=C/c1ccccc1Cl)c1ccncc1 the results were aSyn 5UTR act -126*.
Screening CCOc1ccc2[nH]c3c(NCCCOC)ncnc3c2c1 returned aSyn 5UTR act -96*.
Screening CC(C)(C)c1ccc(/C=C2\SC(=O)N(CCNC(=O)c3cccc(S(=O)(=O)N4CCOCC4)c3)C2=O)cc1 returned aSyn 5UTR act -89*.
O=C(/C=C/c1ccnc2ccccc12)c1cccs1 was read as aSyn 5UTR act -80*.
For N#Cc1ccc(CO/N=C/c2ccccc2)cc1 the results were aSyn 5UTR act -95*.
CCOc1ccc(N/C(N)=N/c2nc(CSc3nnc(C)s3)cc(=O)[nH]2)cc1 was read as aSyn 5UTR act 84.
For Cc1sc(NC(=O)C2CCCCC2)c(C#N)c1-c1ccccc1 the results were aSyn 5UTR act -237*.
